Experimental data: PubChem BioAssay AID624483 (NMMLSC, 2012)
About 11,000 (3.1%) of roughly 360,000 compounds were called active. About 2% were inconclusive and are not listed. For the sample, actives were picked, then their nearest neighbours and some compounds at random. Values without a mark were called inactive. Cut-off read from the data, not from the text of the source: active = fluorescence intensity above about 16000; inconclusive = no clear call, values can overlap the other calls; inactive = below that.

Assay: compound fluorescence in toxin protease inhibitor counterscreen, primary screen, artefact control for toxin protease inhibitor project, biochemical, multiplex microsphere, HTS (AID 624483)
Settings: compound autofluorescence counterscreen, microsphere flow cytometry; active compounds read high

Row | Structure (SMILES) | fluorescence intensity
1 | CCCC(=O)N1CCC1(C)C(=O)Nc1ccc(-n2cncn2)cc1 (configuration not stated) | 4100
2 | Cn1c(SCC(=O)c2cccs2)nnc1-c1ccco1 | 8030
3 | O=C(O)CCC(=O)N(Cc1cccs1)Cc1cccs1 | 9340
4 | O=C(NC1CCCCC1)C1CC(=O)N(CCc2ccccc2)C1 (configuration not stated) | 21500 (active)
5 | NCCCCC(C(=O)O)N(C(=O)OCc1ccccc1)C(=O)OCc1ccccc1 (configuration not stated) | 4320
6 | O=C(CNC(=O)c1ccccc1)NCC(=O)OCC(=O)c1ccccc1 | 5170
7 | CC(Oc1ccc(F)cc1F)C(=O)/C=C/N(C)C (configuration not stated) | 24200 (active)
8 | CCSc1nc(-c2ccc(OC)cc2)cc(-c2ccc(OC)cc2)c1C#N | 9530
9 | CCOc1ccc(C(=O)COC(=O)c2ccc(-n3cnnn3)cc2)cc1 | 5640
10 | O=C(CNS(=O)(=O)c1ccc(Br)s1)NCc1ccc2c(c1)OCO2 | 24800 (active)
11 | Cc1ccc2nc(-c3ccccc3)c(CC3CCCCC3)n2c1 | 8550
12 | Cc1ccc(F)c(S(=O)(=O)NC(=O)C2(C)CCN2C(=O)c2ccco2)c1 (configuration not stated) | 3860
13 | O=C(CC[C@H]1O[C@@H](n2ccc(=O)[nH]c2=O)[C@H](O)[C@@H]1O)N[C@H](Cc1ccccc1)C(=O)NCc1ccco1 | 4020
14 | Oc1ccc(CNc2ccccc2O)cc1 | 3590
15 | CCOc1ccc(OCc2cccc(C(=O)N(CC)CC)c2)cc1 | 2210
16 | O=c1oc2ccccc2c(CNc2ccccc2)c1[N+](=O)[O-] | 3710
17 | Cc1ccccc1-n1c(C)cc(/C=C2\NC(=O)NC2=O)c1C | 17400 (active)
18 | O=C(c1ccco1)N1CCN(C(=O)C2c3ccccc3Oc3ccccc32)CC1 | 10300
19 | Cc1ccc(NC(=S)N/N=C2/CCCc3c(C)cc(C)cc32)cc1 | 20600 (active)
20 | COc1cc2ccccc2cc1C(=O)Nc1ccc(S(=O)(=O)Nc2cc(C)on2)cc1 | 18400 (active)
21 | Cc1ccc(C)c(C(O)c2ncc(-c3cccc4ccccc34)[nH]2)c1 (configuration not stated) | 3640
22 | CCOC(=O)[C@]12CCC=C1N(Cc1ccco1)C(=O)[C@H](CC(=O)NCc1cccc(C(F)(F)F)c1)C2 | 4290
23 | Cn1c2ccccc2n2c(=O)c(=O)n(CC(=O)c3ccc(F)cc3)nc12 | 8720

Row | Structure (SMILES) | fluorescence intensity
24 | CC(=O)c1cc(NC(=O)c2ccccc2)c(=O)oc1/C=C/N(C)C | 24500 (active)
25 | O=c1c2ccccc2nc(CBr)n1-c1ccc(Cl)cc1 | 3850
26 | Cc1ccc(-n2c(C)cc(C(=O)CSc3nnc4ccccn34)c2C)cc1 | 2510
27 | CCOC(=O)C1(CCc2ccccc2)CCN(Cc2ccco2)CC1 | 2080
28 | Cc1ccc(-c2noc(CC(c3ccccc3)c3ccccc3)n2)cc1 | 4240
29 | COc1ccc(C(=O)OCC(=O)NC(=O)CCSc2ccccc2)cc1 | 2520
30 | CC1CCN(Cc2nc(-c3ccc(Cl)cc3)no2)CC1 | 6270
31 | O=C(CN1C(=O)NC(Cc2ccccc2)(Cc2ccccc2)C1=O)NCC1CCCCC1 | 20200 (active)
32 | CCCc1[nH]nc2c1C(c1ccc(Br)s1)C(C#N)=C(N)O2 (configuration not stated) | 2790
33 | CN(C)C(=O)c1cccc(-c2cnc3sc(NCc4ccc5c(c4)OCO5)nn23)c1 | 3900
34 | COc1cncc(-c2cnc3sc(NCCc4ccccn4)nn23)c1 | 3330
35 | Cc1ccccc1-c1csc(C(O)c2cccc(Cl)c2)n1 (configuration not stated) | 3550
36 | CCCCn1c(N)c(N(CC)C(=O)/C=C/c2ccco2)c(=O)[nH]c1=O | 3280
37 | CCOc1ccc(CNC(=O)C2CCCN(c3nnc(C)c4c(C)n(-c5ccccc5)nc34)C2)cc1 (configuration not stated) | 9860
38 | CCc1ccccc1NC(=O)CSc1nnc(-c2ccncc2)o1 | 4930
39 | COc1ccccc1NC(=O)CSc1nc2sc(C)c(C)c2c(=O)n1Cc1ccco1 | 22300 (active)
40 | CCOC(=O)c1cnc2c(c(C)nn2CC)c1Cl | 4390
41 | COc1ccc(Sc2ccc(NC(=O)c3cccc(Cl)c3)cc2C#N)cc1 | 3440
42 | C=CCn1c(SCc2ccc(Cl)c(Cl)c2)nnc1C(CO)NC(=O)c1ccc(OC)cc1 (configuration not stated) | 2760
43 | COc1ccccc1CNC(=O)C1CCN(c2nc3ccccc3o2)CC1 | 21300 (active)
44 | NC(=O)C1CCN(C(=O)COc2ccc3c4c(c(=O)oc3c2)CCC4)CC1 | 5000
45 | CN(C)/C=C(\C#N)C(=O)c1cccnc1Oc1cccc(F)c1 | 15200
46 | CC1(C)OC(=O)C2=C(C[C@@H](C3CC3)O[C@H]2c2ccc(Cl)cc2)O1 | 5960

Row | Structure (SMILES) | fluorescence intensity
47 | O=c1[nH]cccc1-c1nc2ccccc2n1Cc1ccc(Cl)cc1 | 4020
48 | Cc1nc2ccc(NC(=O)C(F)(F)F)cc2o1 | 21700 (active)
49 | CC1CCN(S(=O)(=O)c2ccc(S(=O)(=O)NCc3cccnc3)cc2)CC1 | 4180
50 | Cc1cc(C(=O)Nc2nnc(C3CC3)s2)c(C)s1 | 5450
51 | Cc1ccc(NC(=O)c2ccc(S(=O)(=O)NCC3CCCO3)cc2)cc1C (configuration not stated) | 4660
52 | CC1CCCN(C(=O)Cn2c(=O)oc3ccccc32)C1 (configuration not stated) | 3850
53 | Cc1onc(-c2c(Cl)cccc2Cl)c1C(=O)c1c[nH]c(C(=O)NC2CC2)c1 | 23200 (active)
54 | CCc1ccc(NC(=O)CSc2nc3ccccc3c(=O)n2CCN2CCOCC2)cc1 | 23500 (active)
55 | COc1ccc(C2C(C#N)=C(N)Oc3cc(N)ccc32)cc1OC (configuration not stated) | 23300 (active)
56 | CC(C)C[C@@H]1Cc2[nH][nH]c(=O)c2[C@H](CCc2ccccc2)O1 | 4470
57 | COc1cc(OC)cc(C2=Cc3ccccc3C(CC(=O)c3ccco3)N2c2ccc(-c3cnc(OC)nc3)cc2)c1 (configuration not stated) | 5230
58 | CCOC(=O)CSc1nnc(-c2ccco2)n1C | 19700 (active)
59 | CC(C)(C)CC(=O)Nc1nc(C(N)Cc2ccc(C(F)(F)F)cc2)cs1 (configuration not stated) | 2950
60 | CN(C(=O)COC(=O)CCCc1c[nH]c2ccccc12)c1c(N)n(Cc2ccccc2)c(=O)[nH]c1=O | 3770
61 | Cn1nc(-c2ccc(Cl)cc2)c2cc(C(=O)NCc3ccco3)sc21 | 5560
62 | CCOc1ccc(NC(=O)c2cccc3c2C(=O)N(CC2CCCO2)C3)cc1 (configuration not stated) | 6080
63 | Cc1cc(C(=O)N2CCCC2(C)C(=O)O)c(C)o1 (configuration not stated) | 4080
64 | COC(=O)c1ccc(C(=O)OC)c(NC(=S)N2CCCCC2)c1 | 5240
65 | O=C(NCC1CCCO1)c1cc2c(s1)CCCC2 (configuration not stated) | 8290
66 | OC(c1cc(Cl)cc(Cl)c1)c1ncc(-c2ccccc2C(F)(F)F)[nH]1 (configuration not stated) | 2910
67 | COC(=O)c1ccc2nc(-c3ccc(C)cc3)c(Cc3ccc(OC)cc3C)n2c1 | 7150
68 | CC1(C(=O)NCC2CCOCC2)Cc2c(-c3cccc(C(N)=O)c3)ccnc2O1 (configuration not stated) | 4060
69 | CSc1ccc(/C=N\NC(=O)COc2ccc(Cl)cc2Br)cc1 | 17700 (active)

Row | Structure (SMILES) | fluorescence intensity
70 | CC(Oc1ccccc1F)C(=O)NN (configuration not stated) | 2470
71 | O=C(O)c1ccc(COc2c(F)c(F)cc(F)c2F)o1 | 5310
72 | CCNc1nc(NC(C)C)nc(N2CC(=O)N(CC(=O)OCC)C2=N)n1 | 10500
73 | CCCCC(C(=O)NC(C)(C)C)N(Cc1ccccc1)C(=O)c1snc(C(N)=O)c1N (configuration not stated) | 3460
74 | CCOc1ccc(NC(=O)N(CC(C)C)CC(C)C)cc1 | 20300 (active)
75 | CCOC(=O)CSc1ccccn1 | 2150
76 | CCn1c(SCC(=O)c2ccc(Cl)s2)nnc1-c1cccs1 | 3490
77 | CCCSc1nsc(N)n1 | 17300 (active)
78 | CCOC1=C2[C@@H](CN(S(=O)(=O)c3ccc(C)cc3)[C@H]2c2ccccc2F)[C@H]2C(=O)N(Cc3ccccc3)C(=O)[C@H]2C1 | 4840
79 | O=C(Nc1ccc(OCCO)cc1)c1csc([C@H]2C[C@H](O)[C@@H](CO)O2)n1 | 4100
80 | COc1ccc(-c2[nH][nH]c(=O)c2NC(=O)c2ccc([N+](=O)[O-])cc2)cc1 | 4210
81 | COCc1nc2ccccc2n1Cc1ccccc1Br | 20400 (active)
82 | CCOc1cc(C2C(C(=O)OC)=CN(C3CCCC3)C=C2C(=O)OC)cc(Br)c1O | 8950
83 | Cc1ccc(-c2csc(N(Cc3ccco3)C(=O)c3cccs3)n2)cc1 | 2850
84 | CCOC(=O)C1CCN(C(=O)Nc2ccc(Cl)cc2)CC1 | 2770
85 | CCCc1nc2c3ccccc3ccn2c1Cc1ccccc1C(F)(F)F | 5310
86 | O=S(=O)(NC1CC1)c1ccc(F)c(F)c1 | 5500
87 | CC(C)(C)c1ccc(CN2C(=O)c3ccccc3S2(=O)=O)cc1 | 3970
88 | O=C(NC1CCN(C(=S)Nc2ccc(Cl)cc2)CC1)C1CCCCC1 | 3100
89 | COc1ccc(OC)c(C(=O)c2coc3ccc(OC)cc23)c1 | 2950
90 | COC(=O)[C@]12CCCCC=C1N(Cc1ccc(Cl)cc1Cl)C(=O)[C@H](CC(=O)NCc1cccc3ccccc13)C2 | 5890
91 | COc1ccc([N+](=O)[O-])cc1N(CC(O)Cn1nnc2ccccc21)S(=O)(=O)c1ccc(C)cc1 (configuration not stated) | 17900 (active)
92 | COc1ccccc1CN1CCCC(N2CCN(c3ccc(F)cc3)CC2)C1 (configuration not stated) | 4030
